# According to PubChem BioAssay (NCATS):
# Inconclusive results are not listed. Active and inactive are the calls of the source. Calls follow the shape of the dose curve; as a rule, active = well fitted inhibition curve with a large enough effect; inconclusive = small, poorly fitted or top-dose-only effect; inactive = no such curve, though single readings can be large or run the other way.
# Tested on: Zika virus NS2B-NS3 protease (unlinked complex)
# Experiment: Primary screen GU Rhodamine qHTS for Zika virus inhibitors: Unlinked NS2B-NS3 protease assay (AID 1347159); also: nearly all actives have a fitted effect of over 60% in size
# Details: Recombinant ZIKV NS2B-NS3 protease, Rhodamine110 substrate fluorescence; series mostly up to 107 µM; activity change, negative = inhibition: at the top concentration
# Summary of the method: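 A qHTS format was used, with compound concentrations ranging up to 114 microM. Each compound was preincubated with 25 nM NS2B-NS3 protease, and the substrate was then added at 1.5 microM. Curves were fitted with a 4-parameter Hill model.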
# % is scaled to controls: 0 for no effect and ±100 for the full control effect; potency is read from the fitted curve at half-maximal effect.
SMILES,Potency,"activity change, negative = inhibition"
CC(=O)c1c(O)cc2cccc3c2c1CC(C)(O)O3 (stereo unspecified),35.5 µM (active),
Cc1ccc2c(c1)C=Cc1cc(C)ccc1C2c1cn(Cc2ccc(C(=O)Nc3nn[nH]n3)o2)c(=O)[nH]c1=S,3.16 µM (active),
C=CC1(C)CC2=CCC3C(C)(C(=O)O)CCCC3(C)C2CC1OC(C)=O (stereo unspecified),,-28.5% (inactive)
Cc1cc(Nc2ncc(Cl)c(Nc3ccccc3S(=O)(=O)C(C)C)n2)c(OC(C)C)cc1C1CCNCC1,,39.4% (inactive)
O=C(CCO[C@@H]1O[C@H](CO)[C@@H](O)[C@H](O)[C@H]1O)c1ccc(O)cc1,,4.61% (inactive)
COc1cc(COC2OC(CO)C(O)C(O)C2O)cc(OC)c1O (stereo unspecified),,14.6% (inactive)
O=C1CC(c2ccc([N+](=O)[O-])cc2)=NN1c1ccccc1,39.8 µM (active),
Clc1ccc2c(c1)C1=NCCN1c1c(-c3noc(C4CC4)n3)ncn1-2,,7.08% (inactive)
C[C@H]1[C@H](C)CC[C@]2(C(=O)O)CC[C@]3(C)C(=CC[C@@H]4[C@@]5(C)C[C@@H](O)[C@H](O)[C@@](C)(CO)[C@@H]5CC[C@]43C)[C@H]12,,2.82% (inactive)
C=C[C@H]1[C@H](O[C@@H]2O[C@H](CO)[C@@H](O)[C@H](O)[C@H]2O)OC=C2C(=O)OCC[C@]21O,35.5 µM (active),
COc1cccc(-c2ccc([C@@H](Oc3cc(-c4ccc(C[C@H](N)C(=O)O)cc4)nc(N)n3)C(F)(F)F)cc2)c1,22.4 µM (active),
COC(=O)C1=COC(O[C@@H]2O[C@H](CO)[C@@H](O)[C@H](O)[C@H]2O)/C(=C\COC(=O)c2ccc(OC3OC(CO)C(O)C(O)C3O)c(OC)c2)C1CC(=O)OCCc1ccc(O)cc1 (stereo partly specified),,-14.4% [at 32.5 µM] (inactive)
CCCCN(CCCC)C(=O)CN1C[C@H](c2ccc3c(c2)OCO3)[C@@H](C(=O)O)[C@@H]1c1ccc(OC)cc1,28.2 µM (active),
C=Cc1cc(O)cc2nc(-c3ccc(O)c(F)c3)oc12,35.5 µM (active),
CC(C)=CCc1ccc(Oc2c(O)cc(C)cc2CO)c(C(=O)O)c1O,6.31 µM (active),
C=C(C)C(C)C1OC23CC4(CO2)C(CCC2C5(C)CCC(OC6OCC(O)C(OC7OC(CO)C(O)C(OC8OCC(O)C(O)C8O)C7O)C6OC6OC(CO)C(O)C6O)C(C)(C)C5CCC24C)C3C(C)(O)C1OC(C)=O (stereo unspecified),,-4.35% [at 32.5 µM] (inactive)

SMILES,Potency,"activity change, negative = inhibition"
OC[C@H]1O[C@@H](Oc2cc(O)cc(-c3cc4ccc(O)cc4o3)c2)[C@H](O)[C@@H](O)[C@@H]1O,,-6.93% [at 57.1 µM] (inactive)
O=C(c1ccc(NS(=O)(=O)c2cccc3cccnc23)cc1)N1CCN(CC2CC2)CC1,,5.54% (inactive)
C=C1CC[C@H]2[C@@H](/C=C(\C)C(=O)[C@@]3(OC(C)=O)C[C@H](C)[C@H](OC(C)=O)[C@@H]3[C@H]1OC(C)=O)C2(C)C,7.94 µM (active),
COC12CC3C(C(C)C1=CC(=O)O2)C(O)C(OC(C)=O)C1C(C)(C)C(OC(C)=O)CCC31C (stereo unspecified),,36.8% [at 57.1 µM] (inactive)
CC(=O)NC(C(=O)OC1CCC(C)(C)C2CC=C3C(=O)OCC3(O)C12C)C(C)C (stereo unspecified),,-6.8% [at 57.1 µM] (inactive)
CC1=C2[C@@H]([C@H](C)CC[C@H]2/C=C(\C)C(=O)O)[C@H](O)C1,,19% (inactive)
C=CC1(C)C=C2C(O)CC3C(C)(C(=O)O)CCCC3(C)C2CC1 (stereo unspecified),11.2 µM (active),
CC1(C)CC[C@]2(C(=O)O)CC[C@]3(C)C(=CCC4[C@@]5(C)CC[C@H](O[C@@H]6O[C@H](C(=O)O)[C@@H](O)[C@H](O)[C@H]6O)C(C)(CO)C5CC[C@]43C)C2C1 (stereo partly specified),,-11.5% [at 32.5 µM] (inactive)
COc1cc(C[C@H]2COC(=O)[C@@H]2Cc2ccc(O)c(OC)c2)ccc1O,35.5 µM (active),
O=C(O)c1cc(O[C@@H]2O[C@H](CO[C@@H]3OC[C@@H](O)[C@H](O)[C@H]3O)[C@@H](O)[C@H](O)[C@H]2O)c2ccccc2c1O,,-17.1% [at 57.1 µM] (inactive)
O=C1[C@H](O[C@@H]2O[C@H](CO)[C@@H](O)[C@H](O)[C@H]2O)Oc2ccccc2N1O,,7.76% (inactive)
C=C1CC2(C(=O)O)CC1CCC2C1(C)CCCC2(C)C(=O)OC(O)C21 (stereo unspecified),,-4.22% (inactive)
COC(=O)[C@H](OC(C)=O)[C@H]1C(C)(C)C(=O)[C@H]2CC3=C4CC(=O)O[C@@H](c5ccoc5)[C@]4(C)CCC3[C@@]1(C)C2=O (stereo partly specified),,-13.3% [at 57.1 µM] (inactive)
O=C(O[C@@H]1O[C@H](CO)[C@@H](O)[C@H](O)[C@H]1O)c1c(O)cc(O)cc1/C=C/c1ccccc1,,3.68% [at 57.1 µM] (inactive)
C=CC(C)(O)CC/C=C(\C)C(=O)OC1CC2(C(=O)O)CCC3(C)C(=CCC4C5(C)CCC(OC6OC(COC7OCC(O)C(O)C7O)C(O)C(OC7OCC(O)C(O)C7O)C6OC6OC(CO)C(O)C(O)C6OC6OCC(O)C(O)C6O)C(C)(C)C5CCC43C)C2CC1(C)C (stereo unspecified),,-12.7% [at 19.1 µM] (inactive)
